Experimental data: PubChem BioAssay (NCI)
The panel holds about 83,000 compounds, 20% with a hit somewhere; the sample as a whole holds those more often.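 Cell lines were cultured in 96-well plates, exposed to a single compound concentration, and assessed for percent growth 48 hours later.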 Values without a mark were called inactive. The source made the active and inactive calls. The calls were made as follows: active = growth percent below 10; inactive = the rest.

system: 786-0 renal; experiment: NCI-60 one-dose screen, 48 h (100 = growth as untreated, 0 = no growth, -100 = all killed); conditions: 10 µM

Row | Compound | growth
1 | C[n+]1c2ccccc2nc2ccccc21 | 10.9%
2 | C=CCn1c(SCC(=O)Nc2ccc(C(=O)/C=C/c3ccc(OC)cc3)cc2)nnc1-c1ccc(OC)c(OC)c1 | 79.9%
3 | Cc1n[nH]c(C)c1N=Nc1cccc2c1C(=O)c1ccccc1C2=O | 101%
4 | CC[C@H]1OC(=O)[C@H](C)[C@@H](O[C@H]2C[C@@](C)(OC)[C@@H](O)[C@H](C)O2)[C@H](C)[C@@H](O[C@@H]2O[C@H](C)C[C@H](N(C)C)[C@H]2O)[C@](C)(OC)C/C(C)=C2/O[C@@]1(C)C=C2C | 72%
5 | CCOC(=O)CN(c1sc(C)c(C)c1C(=O)OCC)S(=O)(=O)c1ccc(C)cc1 | 92.8%
6 | Cc1noc(C)c1CSc1ccccc1C(=O)N1CCN(c2cccc(C(F)(F)F)c2)CC1 | 87.5%
7 | O=C(CCCSc1nc(-c2ccccc2)cc(-c2ccc(Cl)cc2)n1)NO | 9.83% (active)
8 | O=C(Nc1ccc(F)cc1)c1cc2ccccc2cc1O | 93.5%
9 | COc1ccc(-c2cc(-c3ccccc3)nc(SCCCCCCC(=O)NO)n2)cc1 | 79.8%
10 | COc1cc2c(cc1NC(=O)C(F)(F)F)-c1ccc(NC(=O)C(F)(F)F)cc1C2 | 98.6%
11 | S=C(NCc1ccccc1)NCc1ccccc1 | 96.6%
12 | NNC(=O)Oc1c(Cl)cc(Cl)cc1[N+](=O)[O-] | 105%
13 | Cc1c(Cl)cccc1NC(=O)CN1CCOCC1 | 99.7%
14 | O=C1c2ccccc2C(=O)N1CCCCNc1ccccc1 | 63.7%
15 | COc1ccc2c(c1)CC=C1[C@@H]2CC[C@]2(C)C(=O)/C(=N/O)C[C@@H]12 | 90.3%
16 | CC(C)(C)OC(=O)CN1CCc2c(sc3ncnc(N/N=C/c4ccccc4Br)c23)C1 | 77%
17 | COc1cc(/C=C/c2cc(/C=C/c3ccc(O)c(OC)c3)n(C(=O)Nc3ccccc3Cl)n2)ccc1O | -14.8% (active)
18 | O=C(CSc1nnc(-c2ccc(Cl)cc2)o1)Nc1ccc(C(=O)/C=C/c2ccc(Cl)cc2)cc1 | 99.9%

Row | Compound | growth
19 | Nc1nc(Cn2c(-c3nonc3N)nc3ccccc32)nc(N2CCCCC2)n1 | 92%
20 | CC(C)N(CCOc1ccc(-c2nc3sccn3c2-c2ccnc(S(C)(=O)=O)n2)cc1)C(C)C | 77.6%
21 | O=C1CSC(=S)N1/N=C/c1ccc(Cl)s1 | 102%
22 | CCN(CC)CCOC(=O)c1cc(OCc2ccccc2)c(OCc2ccccc2)c(OCc2ccccc2)c1 | 52.1%
23 | CNC(=O)c1cc(Oc2ccc3c(c2)sc2nc(-c4ccc(N)cc4)cn23)ccn1 | 19.4%
24 | COc1ccc(-c2cc(-c3ccc(Cl)cc3)nc(SCCCCCCC(=O)NO)n2)cc1OC | 51.3%
25 | O=C(O)COc1c(Cl)cc([N+](=O)[O-])cc1Cl | 88.6%
26 | COC(=O)C1(O)NC(=C(C#N)C#N)C(C#N)=C1C(=O)c1ccc(OC)c(OC)c1 (stereo not given) | 101%
27 | COc1ccc(C2=Cn3c(CCC(=O)c4nc5ccccc5[nH]4)nnc3SC2)cc1 | 104%
28 | COc1cc2cc(Oc3ccc(NC(=O)c4cc(C(F)(F)F)cc(C(F)(F)F)c4)cc3)c(C)nc2cc1OC | 64.5%
29 | Oc1ccc(/C=N/N=C2c3ccccc3-c3ccccc32)c(O)c1 | 80.4%
30 | COc1cccc(C2C(C#N)=C(N)Oc3cc(N)ccc32)c1 (stereo not given) | 53.9%
31 | COc1ccc(C(c2ccc(OCCN(C)C)cc2)c2cc3ccccc3c3ccccc23)cc1 (stereo not given) | 50.6%
32 | Clc1nc2ccc(Br)cc2cc1-c1nc2ccccc2[nH]1 | 91%
33 | Cc1cccc(N=Cc2ccccc2O)c1C | 94.5%
34 | CC(C)c1ccc(C(C)C(=O)N(CC2=C(C(C)c3ccccn3)c3ccccc3C2)C(C)C)cc1 (stereo not given) | 40.9%
35 | CC(=O)N[C@H](C(=O)N[C@@H](CCCNC(=N)N)C(=O)N[C@@H](CCCCN)C(=O)N[C@@H](CCCNC(=N)N)C(=O)NC(C(=O)N[C@@H](CC(C)C)C(=O)N[C@@H](CCCNC(=N)N)C(=O)N[C@@]1(C)CCC/C=C\CCC[C@@](C)(C(=O)N[C@@H](CCCNC(=N)N)C(=O)N[C@@H](CCC(=O)O)C(=O)N[C@@H](CC(C)C)C(=O)N[C@H](C(=O)N[C@@H](CCC(=O)O)C(N)=O)C(C)C)NC(=O)[C@H](CCC(N)=O)NC(=O)[C@H](CC(C)C)NC(=O)[C@H](CC(C)C)NC1=O)[C@@H](C)O)C(C)C (stereo not given in full) | -85.6% (active)
